Source: PubChem (National Center for Advancing Translational Sciences (NCATS))
The list is not random: actives were taken first. Their share in the collection is about 7.9%.
HCMV inh: human cytomegalovirus inhibition | AID 1259415 | HFF cells, HCMV-luciferase reporter, 72 h; stronger effect = lower value | activity change, negative = inhibition, % at 57.5 µM | 4.5% of 410,000 active; in the data active means activity change below about -60%; inconclusive means no clear call, values can overlap the other calls; inactive means above about -39%
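Inhibition of viral replication was scored as loss of reporter luminescence in HFFs infected with HCMV-luciferase (MOI 1 PFU/cell) for 72 h; compounds tested at 2 doses, normalized to buffer and Salinomycin controls.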
HCV inhibitor: inhibitors of hepatitis C virus infection; Potency, µM (top dose mostly 41.8 µM), for inactives: at the top dose activity change, negative = inhibition, most hits filed as inhibitors; Huh7.5.1 HCVcc-Cre infection, luciferase reporter, 44 h; 3.4% of 340,000 active; active means well fitted inhibition curve with a large enough effect; inconclusive means small, poorly fitted or top-dose-only effect, or another doubt; inactive means no such curve, though single readings can be large or run the other way; further: potency means the concentration at half of the fitted maximal effect
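HCVcc-Cre virus at an moi near 0.5 was added right after compound to cells cultured 4 h from seeding (1,000 cells/well). Luciferase activity was determined 44 h later, 15 min after substrate addition at RT.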
LASV entry inh: Lassa virus entry inhibition. Lassa virus pseudotype entry inhibition, cell reporter. Potency, µM (doses to about 37.9 µM), for inactives: at the top dose activity change, negative = inhibition, hits mostly inhibitors. 1.2% of 300,000 active; calls by dose curve; tested in HEK293 cells; further: potency means the concentration at half of the fitted maximal effect; nearly all actives have a fitted effect of over 50% in size
Marburg entry inh: Marburg virus entry inhibition; Marburg virus pseudotyped entry inhibition, cell reporter; Potency, µM (highest dose often 37.8 µM), without a hit: top-dose activity change, negative = inhibition, most hits filed as inhibitors; 1.8% of 300,000 active; AID 540276; calls by dose curve; tested in HEK293 cells; further: potency means the concentration at half of the fitted maximal effect
FMDV inh: foot and mouth disease virus antiviral activity | FMDV antiviral cell-based qHTS | Potency, µM (highest dose often 57.9 µM), without a hit: at the highest dose activity change, negative = inhibition, hits mostly inhibitors | 1.2% of 410,000 active; calls by dose curve; tested in HEK293T cells; further: read-out not given here; potency means the concentration at half of the fitted maximal effect; nearly all actives have a fitted effect of over 45% in size
Active calls of the source: *; ? = inconclusive; . = not tested or not shown; [ ] = another dose, or the depositor's remark. On the % scale 0 is the no-effect control and ±100 the full control effect.

SMILES | HCMV inh | HCV inhibitor | LASV entry inh | Marburg entry inh | FMDV inh
Cc1ccc(/C=C2/NC(=O)N(Cc3ccccc3F)C2=O)o1 | -72* | 3% | -6% | -22% | -16%
Cc1c(Cl)cccc1NC(=S)NCCc1ccccn1 | -69* | -9% | -28% | 2%[14.2 µM] | -5%
NC1=NC(=Nc2cccc(S(N)(=O)=O)c2)c2ccccc21 | -14 | 2% | . | . | -4%
C/C(=N/N=C/c1ccc(N(C)C)cc1)c1ccccc1 | -32 | -5% | ? | ? | 10µM*
CCCc1cc(=O)oc2c3c(cc(OCC(=O)NCc4ccncc4)c12)OC(C)(C)CC3 | -39 | ? | . | . | ?
CCCn1nc(NC(=O)C2CCCO2)c2cc3cccc(C)c3nc21 (configuration not stated) | 8 | 11µM* | -11% | -5%[46.1 µM] | 3%
COc1ccc(-c2csc(NC(=O)Cc3ccccc3F)n2)cc1OC | ? | 10µM* | . | ? | -27%
O=C(Nc1ccc(S(=O)(=O)N2CCOCC2)cc1)c1cc(-c2cc(Cl)ccc2O)n[nH]1 | -65* | 10µM* | . | . | ?
CC(C)=CCC/C(C)=C/CO/N=C1/C[C@@H](O)[C@@H](O)[C@@H]2[C@@H]3C(=O)N(C[C@@H]4CCCO4)C(=O)[C@H]3CC[C@@H]12 | . | . | . | 22%[14.2 µM] | .
Cn1c(C(C(=O)NCC2CCCO2)N(CCc2ccccc2)C(=O)Cn2nnc3ccccc32)nc2ccccc21 (configuration not stated) | -65* | 11% | ? | 16% | 9%
COc1ccc(N2CCN(c3c(S(=O)(=O)c4ccccc4)cnc4ccc(OC)cc34)CC2)cc1 | ? | 11µM* | ? | 8.9µM* | 0%
O=S(=O)(Cc1nnnn1-c1ccccc1)c1ccc(F)cc1 | 5 | 10% | . | . | -22%
CN(C)C=Nc1ncc2c3ccccc3n(CCN(C)C)c2c1C#N | -98* | -6% | -19% | 11µM* | 1%
CCc1ccc(N2CC(C(=O)N/N=C/c3ccccc3OC)CC2=O)cc1 (configuration not stated) | -16 | -23% | ? | 1%[46.1 µM] | 3%
O=C(NC1CCCC1)c1cccc(S(=O)(=O)N2CCOCC2)c1 | -103* | -1% | . | . | 0%
C#CCN1CC(=O)N(COC(=O)C2C(C=C(C)C)C2(C)C)C1=O (configuration not stated) | -19 | . | . | . | .
COc1cc(Cl)ccc1OCc1cc(C(=O)N(C)Cc2cccc3cnccc23)no1 | ? | 8.9µM* | ? | ? | ?
CN1C[C@@H]2[C@@H]3C(=O)N(Cc4ccccc4)C(=O)[C@@H]3[C@](Cc3ccccc3)(C1=O)N2C(=O)c1ccc(C(C)(C)C)cc1 | -98* | ? | . | . | ?
Cn1c(=O)c2c(nc(Br)n2C/C=N/NC(N)=S)n(C)c1=O | -84* | -16% | -2% | ? | -8%
CC(=O)Nc1ccc(NC(=O)c2ccc(C)c(S(=O)(=O)Nc3cccc(C)c3)c2)cc1 | -36 | 13µM* | -1%[46.1 µM] | 6.3µM* | 41%
O=C(OCC(O)C1OC(c2ccccc2)OC(COC(=O)c2ccccc2)C1O)c1ccccc1 (configuration not stated) | ? | . | . | . | -16%
CC(=O)Nc1ccc(Nc2cc(C)nc3c(-c4ccccc4)c(C)nn23)cc1 | -33 | ? | -10% | ? | -30%
Cc1ccccc1-n1c(/C=C/c2ccccc2F)nc2ccccc2c1=O | -85* | . | 1%[46.1 µM] | . | ?
CCn1c(CNS(=O)(=O)c2ccc(Br)cc2)n[nH]c1=S | 19 | 11% | . | . | 6%
COc1cc(CCN2C(=O)NC(c3cccc(C(F)(F)F)c3)C(C(C)=O)=C2C)cc(OC)c1OC (configuration not stated) | . | . | 1%[14.3 µM] | 5%[14.2 µM] | .
SMILES | HCMV inh | HCV inhibitor | LASV entry inh | Marburg entry inh | FMDV inh
O=S(=O)(Nc1ccc(Cl)cc1NS(=O)(=O)c1ccccc1)c1ccccc1 | -29 | 0.5µM* | -2%[46.1 µM] | 4%[46.1 µM] | -21%
COc1cccc(C(=O)NCC2Cc3cccc(-c4cccnc4)c3O2)c1 (configuration not stated) | . | . | . | . | 23%
Cc1ccc2c(c1)C(c1ccc(F)cc1)N(C(=O)c1ccc(S(=O)(=O)N(C)C)cc1)CC(=O)N2 (configuration not stated) | . | -12% | . | . | 0%
Cc1nn(-c2ccccc2)c(C)c1NC(=O)COC(=O)c1ccccc1OC(F)F | -22 | 12% | . | . | 7%
CCn1c2c(c(=O)n3ncc(C(=O)N4CCN(c5ccc(C(C)=O)cc5)CC4)c13)CN(Cc1ccc(OC)cc1)CC2 | -36 | . | 10µM* | . | 20µM*
Cc1ccccc1CS(=O)(=O)Cc1ccc(C(=O)NCCc2ccc(Cl)cc2)o1 | 0 | . | ? | . | 28µM*
COC(C/C=C/C(=O)[C@H](C)OCc1ccccc1)OC | . | 1%[8.37 µM] | . | . | 35µM*
COc1ccccc1/C=N\NC(=O)c1c(C)nc2ccc(Cl)cn12 | 11 | 9% | . | . | 0%
CCCOC(=O)c1ccc(NC(=O)c2cc(OC)c(OC)c(OC)c2Br)cc1 | 25 | 7.1µM* | ? | ? | -11%
CCCC(NC(=O)CCl)c1ccccc1 (configuration not stated) | -72* | ? | -15% | ? | ?
COc1cc2c(cc1OC)CN(S(=O)(=O)/C=C/c1ccccc1)CC2 | -25 | -3% | 1.3µM* | ? | -6%
Cc1ccc(S(=O)c2snnc2C)cc1 (configuration not stated) | 18 | 3% | -14%[46.1 µM] | ? | -3%
S=C1N(c2ccccc2)C(c2ccccc2)N2CCCN12 (configuration not stated) | 50 | 10% | 18µM* | -1% | -11%
Cc1nn(CCCC(=O)Nc2cccc(F)c2)c(=O)c2c1sc1ccccc12 | -20 | . | -10%[46.1 µM] | ? | -17%
CCc1nnc(NC(=O)c2ccc(S(=O)(=O)N(CC(C)C)CC(C)C)cc2)o1 | -9 | 10% | ? | ? | 6%
C[C@H](NC(=O)N1CCn2c1nc1ccccc12)C(=O)NCc1ccc2c(c1)OCO2 | -19 | -5% | . | . | -11%
CCOC(=O)c1ccc(NC(=O)COc2ccccc2CNC2CCCC2)cc1 | -28 | -30% | ? | 8.9µM* | -21%
CCOC(=O)Cn1c(=O)oc2cc(S(=O)(=O)Nc3ccc(N(CC)CC)cc3C)ccc21 | -77* | -7% | . | -1% | -7%
CCc1nc2ccccc2nc1N1CCN(S(=O)(=O)c2c(C)cc(Cl)cc2C)CC1 | -25 | -16% | . | . | -22%
O=S(=O)(c1ccccc1)N1CCC2(CCCN(Cc3nccs3)C2)CC1 | . | . | . | . | 3%
O=c1c2c(nc3c(-c4ccccc4)c[nH]n13)CCC2 | -16 | ? | -8% | -15% | .
Cc1ccc(NCCCn2ccc(NC(=O)OCc3ccccc3)nc2=O)cc1C | -6 | -11% | . | . | 0%
COc1ccc(NC(=O)C2CC(=O)N(CCc3ccc(Cl)cc3)C2)cc1 (configuration not stated) | -86* | -17% | ? | -12% | -3%
O=C(Nc1ccccc1)N1CCCC2(CCN(C(=O)c3cnccn3)CC2)C1 | . | . | . | . | -6%
C#CCOc1ccc(CNC[C@H]2O[C@@H](n3ccc(N)nc3=O)[C@H](O)[C@@H]2O)cc1 | 4 | . | . | . | -3%
